Active and inactive are the calls of the source. Unless noted, how the calls were made is not given here.
Key:
[1] = A549 cell viability effects, profiling panel, calcein-AM fluorescence, 48 h, basal (AID 1162); conditions: higher = more signal; further: test concentration not given here
[2] = adipocyte viability effects, profiling panel, cell-based, 3T3-L1 adipocytes, calcein-AM fluorescence, 48 h, basal (AID 1163); conditions: 3T3-L1 adipocytes viability, higher = more signal; further: test concentration not given here
[3] = HepG2 cell viability effects, profiling panel, calcein-AM fluorescence, 48 h, basal (AID 1164); conditions: higher = more signal; further: test concentration not given here
[4] = MM1S cell viability effects, profiling panel, calcein-AM fluorescence, 48 h, basal (AID 1165); conditions: higher = more signal;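 further: viability of MM1S multiple myeloma cells under basal unstimulated conditions; test concentration not given here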
[5] = basal RPMI8226 viability, no added stimulus, profiling panel, cell-based, calcein-AM fluorescence, 48 h, PK04 Diversity Set (AID 1166); conditions: RPMI8226 myeloma viability, higher = more signal;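 further: cells grown under basal conditions without added stimulus; test concentration not given here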
[6] = basal HepG2 mitochondrial membrane potential changes, profiling panel, cell-based, JC-1 fluorescence, 24 h, 100 nL compound (AID 1167); conditions: higher = more signal; further: test concentration not given here
[7] = basal 3T3-L1 adipocyte mitochondrial potential changes, profiling panel, cell-based, JC-1 fluorescence, 3T3-L1 adipocytes, 24 h, 100 nL compound (AID 1168); conditions: JC-1 mitochondrial fluorescence, higher = more signal, called active from +8 up or from −8 down; further: test concentration not given here
[8] = basal RPMI8226 mitochondrial membrane potential changes, profiling panel, cell-based, JC-1 fluorescence, 24 h, 100 nL compound (AID 1169); conditions: RPMI8226 myeloma, JC-1 mitochondrial potential fluorescence, higher = more signal; further: test concentration not given here
[9] = basal MM1S mitochondrial membrane potential changes, profiling panel, cell-based, JC-1 fluorescence, 24 h, 100 nL compound (AID 1170); conditions: higher = more signal; further: test concentration not given here
[10] = A549 lung cancer cell viability effects, profiling panel, resazurin fluorescence, 24 h, PK04 Diversity Set (AID 1171); conditions: higher = more signal, called active from +8 up or from −8 down; further: test concentration not given here
[11] = HepG2 liver cancer cell viability effects, profiling panel, resazurin fluorescence, 24 h, PK04 Diversity Set (AID 1172); conditions: higher = more signal; further: test concentration not given here
[12] = basal S. cerevisiae growth modulation, no modifier, primary screen, OD600, strain BY4716, 24 h, basal condition (AID 1173); conditions: OD600, 24 h, higher = more signal, called active from +8 up or from −8 down
[13] = MM1S myeloma cell viability, profiling panel, resazurin fluorescence, basal, 24 h, PK04 Diversity Set (AID 1174); conditions: higher = more signal, called active from +8 up or from −8 down;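 further: MM1S multiple myeloma cell line; test concentration not given here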
[14] = biological target: Dihydroorotate dehydrogenase (quinone), mitochondrial (Plasmodium falciparum (isolate 3D7)) (UniProt Q08210); experiment: PfDHODH enzyme inhibitors, primary screen, biochemical, C-terminal His tag, absorbance 600 nm (AID 1175); conditions: DCIP absorbance 600 nm, higher = more signal, called active from +8 up or from −8 down;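 further: recombinant parasite enzyme with a five histidine tag at its C terminus; test concentration not given here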
[15] = P. aeruginosa biofilm formation inhibitors, primary screen, strain PAO1, LB-PBS medium, absorbance 600 nm (AID 1176); further: test concentration not given here; conditions: P. aeruginosa PAO1 growth/biofilm, A600, 12 h; higher = more signal
[16] = S. cerevisiae RM11-1a growth modifiers, primary screen, strain RM11-1a, OD600, basal, 24 h (AID 1177); conditions: OD600, 24 h, higher = more signal, called active from +8 up or from −8 down;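 further: cultures grown under basal conditions with no added stressor; test concentration not given here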
[17] = E. coli acrAB mutant growth effects, primary screen, E. coli filamentation inducers, strain DRC39, OD650, 24 h (AID 1178); conditions: higher = more signal, called active from +8 up or from −8 down;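 further: growth measured as culture turbidity by optical density at 650 nm; test concentration not given here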
[18] = E. coli acrAB mutant growth effects, primary screen, E. coli filamentation inducers, strain DRC39, OD650, 48 h (AID 1179);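 further: screen aims at cell division blockers that make cells filament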; conditions: E. coli DRC39 delta-acrAB growth, higher = more signal, called active from +8 up or from −8 down
[19] = RPMI8226 myeloma cell viability, profiling panel, resazurin fluorescence, basal, 24 h, PK04 Diversity Set (AID 1180); conditions: higher = more signal;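 further: RPMI8826 multiple myeloma cell line at 5000 cells per well; test concentration not given here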
[20] = biological target: E3 ubiquitin-protein ligase XIAP (Homo sapiens) (UniProt P98170); experiment: XIAP binders, primary screen, biophysical, small-molecule microarray, fluorescence 635 nm (AID 1181); conditions: small-molecule microarray binding, higher = more signal;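 further: score merges 667 nm emission and signal to noise over triplicate slides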
Sequence of E3 ubiquitin-protein ligase XIAP (Homo sapiens) (P98170 whole entry, looked up): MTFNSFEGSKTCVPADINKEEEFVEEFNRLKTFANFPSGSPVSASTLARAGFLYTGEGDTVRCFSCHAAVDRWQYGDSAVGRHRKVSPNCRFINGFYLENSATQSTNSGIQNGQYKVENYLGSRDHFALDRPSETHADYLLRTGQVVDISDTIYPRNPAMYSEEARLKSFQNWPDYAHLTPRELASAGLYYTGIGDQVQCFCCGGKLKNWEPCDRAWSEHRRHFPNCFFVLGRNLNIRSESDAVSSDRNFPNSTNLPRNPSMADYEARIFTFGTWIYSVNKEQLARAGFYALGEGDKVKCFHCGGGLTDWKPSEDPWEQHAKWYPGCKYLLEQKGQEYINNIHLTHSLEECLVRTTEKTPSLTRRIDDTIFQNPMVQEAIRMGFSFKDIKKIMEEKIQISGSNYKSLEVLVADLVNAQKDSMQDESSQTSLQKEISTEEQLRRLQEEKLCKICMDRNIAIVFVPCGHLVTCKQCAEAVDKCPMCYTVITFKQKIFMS

Sequence of Dihydroorotate dehydrogenase (quinone), mitochondrial (Plasmodium falciparum (isolate 3D7)) (Q08210 whole entry, looked up): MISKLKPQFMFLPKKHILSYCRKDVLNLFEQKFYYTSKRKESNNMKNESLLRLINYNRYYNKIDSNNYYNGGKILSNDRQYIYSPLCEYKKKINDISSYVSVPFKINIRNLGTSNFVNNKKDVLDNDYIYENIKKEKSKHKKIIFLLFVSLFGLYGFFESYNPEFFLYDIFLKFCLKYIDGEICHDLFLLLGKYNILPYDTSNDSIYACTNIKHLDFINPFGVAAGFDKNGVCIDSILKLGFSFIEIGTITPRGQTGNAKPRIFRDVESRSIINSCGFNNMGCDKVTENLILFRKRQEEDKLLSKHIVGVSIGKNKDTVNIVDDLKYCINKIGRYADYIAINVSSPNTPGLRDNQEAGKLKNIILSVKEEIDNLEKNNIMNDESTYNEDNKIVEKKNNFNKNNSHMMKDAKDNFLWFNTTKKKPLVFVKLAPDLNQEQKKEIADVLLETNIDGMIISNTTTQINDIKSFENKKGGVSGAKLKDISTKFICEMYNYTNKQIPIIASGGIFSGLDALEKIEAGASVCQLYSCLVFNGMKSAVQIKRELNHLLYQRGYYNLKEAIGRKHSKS

SMILES	z-score [1]	z-score [2]	z-score [3]	z-score [4]	z-score [5]	z-score [6]	z-score [7]	z-score [8]	z-score [9]	z-score [10]	z-score [11]	z-score [12]	z-score [13]	composite z-score [14]	z-score [15]	z-score [16]	z-score [17]	z-score [18]	z-score [19]	composite z-score [20]
Cc1ccc(S[C@]2(C(=O)NC(C)C)CC(=O)N(C(C)C)[C@@H]2c2ccc(CO)cc2I)cc1	0.931	-0.134	0.0096	-2.39	-1.38	1.09	0.389 (inactive)	-0.312	-1.32	-0.0361 (inactive)	0.197	-2.15 (inactive)	-0.463 (inactive)	0.0738 (inactive)	0.444 (inactive)	-0.471 (inactive)	0.882 (inactive)	-0.0992 (inactive)	-1.72	0.158
O=C(O)[C@H]1C[C@H]2C(=O)N[C@@H](Cc3ccccc3)C(=O)N2[C@H]1c1cccc(OCCO)c1	1.11	-0.218	0.259	-3.41	-0.958	1.64	-0.169 (inactive)	-0.299	-1.18	0.75 (inactive)	1.02	-1.46 (inactive)	0.912 (inactive)	-1.98 (inactive)	-0.295 (inactive)	-0.655 (inactive)	-0.688 (inactive)	0.214 (inactive)	0.889	-0.0323
[N-]=[N+]=NCc1ccccc1C[C@]1(C(=O)N2CCOCC2)COC(c2ccc(OCCCO)cc2)=N1	0.0386	0.926	0.383	-3.46	-2.89	1.72	0.665 (inactive)	-0.843	-0.968	-0.36 (inactive)	0.0629	-2.42 (inactive)	0.117 (inactive)	0.42 (inactive)	0.715 (inactive)	1.43 (inactive)	2.56 (inactive)	1.71 (inactive)	0.698	0.18
CCCCC(=O)N(CCN1CCOCC1)[C@@H]1CC(C(=O)NCCO)=C[C@H](Oc2c(I)cc(CO)cc2OC)[C@H]1O	1.5	-1.07	0.569	0.135	-0.157	-0.959	-0.716 (inactive)	-0.277	-0.109	-0.0043 (inactive)	0.246	-1.23 (inactive)	0.0671 (inactive)	0.229 (inactive)	0.118 (inactive)	0.615 (inactive)	1.34 (inactive)	1.15 (inactive)	0.29	-0.22
COCCOC(=O)N1C(=O)[C@@]2(c3cc(C#Cc4ccc(OC)cc4)ccc31)[C@H](C(=O)NC[C@H](O)c1ccccc1)[C@H]1C(=O)O[C@H](c3ccccc3)[C@H](c3ccccc3)N1[C@@H]2c1ccc(OCCO)cc1	-0.953	0.55	-1.1	-0.915	-1.47	-1.97	2.35 (inactive)	-0.66	-1.78	1.32 (inactive)	1.21	1.95 (inactive)	0.0406 (inactive)	1.86 (inactive)	1.93 (inactive)	2.67 (inactive)	0.14 (inactive)	-0.35 (inactive)	-0.285	-0.0883
O=C1NC(=O)C2C1C=CC(C(O)c1ccccn1)N2Nc1ccc(Cl)cc1Cl (stereo not given)	-0.881	-0.253	-0.707	-0.588	-0.54	-1.36	-0.766 (inactive)	-0.05	-0.173	-0.572 (inactive)	-1.08	-4.1 (inactive)	-0.837 (inactive)	-0.0894 (inactive)	0.931 (inactive)	0.351 (inactive)	-0.587 (inactive)	-0.534 (inactive)	-1.82	-0.131
C=CCNC(=O)[C@H]1[C@@H]2C(=O)O[C@@H](c3ccccc3)[C@@H](c3ccccc3)N2[C@@H](c2ccc(OCCO)cc2)[C@]12C(=O)Nc1ccc(C#CCNC(N)=O)cc12	0.292	1.63	-0.529	-1.41	-0.062	-1.11	-0.657 (inactive)	-0.0816	0.938	-0.805 (inactive)	-0.598	2.3 (inactive)	0.0869 (inactive)	0.428 (inactive)	1.99 (inactive)	3.25 (inactive)	-0.575 (inactive)	-1.22 (inactive)	0.687	-0.163
COc1ccc(C#Cc2ccc3c(c2)[C@]2(C(=O)N3)[C@H](C(=O)N3CCCCCCC3)[C@H]3C(=O)O[C@H](c4ccccc4)[C@H](c4ccccc4)N3[C@@H]2c2ccc(O)cc2)cc1	-0.636	1.61	-0.984	0.171	-1.05	-1.2	1.34 (inactive)	-0.582	-0.191	0.601 (inactive)	0.629	0.299 (inactive)	0.697 (inactive)	-8.52 (active)	1.19 (inactive)	0.136 (inactive)	-0.45 (inactive)	-0.601 (inactive)	0.428	-0.0149
COc1ccc(C(=O)Nc2cccc(CN3C(=O)[C@]4(O[C@H](CCn5cc([C@H](O)c6ccccc6)nn5)[C@@H]([Si](C)(C)c5ccc(OC)cc5)[C@@H]4C)c4ccccc43)c2)cc1	-1.17	0.408	-2.1	-3.03	-2.99	2.27	-0.386 (inactive)	-0.989	-1.12	-2.56 (inactive)	-2.58	-1.18 (inactive)	-5.94 (inactive)	-0.512 (inactive)	1.86 (inactive)	0.99 (inactive)	-0.409 (inactive)	-0.389 (inactive)	-5.61	0.0589
CN1C(=O)[C@@H]2[C@@H](CC(COc3ccccc3)=C([C@H](O)CCc3ccccc3)[C@@H]2CO)C1=O	1.9	-0.13	0.943	0.445	-0.388	0.397	0.813 (inactive)	-0.274	0.472	-0.123 (inactive)	0.358	-3.31 (inactive)	0.0223 (inactive)	-0.171 (inactive)	-0.104 (inactive)	-0.136 (inactive)	2.19 (inactive)	1.17 (inactive)	0.685	0.0178
[N-]=[N+]=Nc1ccccc1C[C@@]1(C(=O)O)N=C(c2ccc(OCCCO)cc2)O[C@@H]1c1ccccc1N=[N+]=[N-]	-0.404	-0.115	-0.36	-2.44	-2.44	-2.37	-0.74 (inactive)	-0.56	-0.739	0.13 (inactive)	0.628	-2.04 (inactive)	-0.988 (inactive)	-0.435 (inactive)	0.879 (inactive)	-1.23 (inactive)	-0.258 (inactive)	-0.69 (inactive)	-0.955	-0.0374
CCCCC=C[C@@H](NC(=O)c1ccccc1)c1ccccc1	-1.07	-0.417	-1.02	-0.842	-2.29	0.18	-1.04 (inactive)	0.135	-0.434	0.962 (inactive)	-0.35	0.483 (inactive)	0.0386 (inactive)	-0.845 (inactive)	1.43 (inactive)	0.0455 (inactive)	-1.44 (inactive)	-1.29 (inactive)	-0.321	0.0348
C=C(CCCC)C(=O)CC[C@@H](OC(=O)c1cccnc1)c1ccc(OCCO)cc1	0.67	0.866	0.376	-3.34	-2.89	-0.279	-0.188 (inactive)	-0.673	-0.652	0.116 (inactive)	-0.211	-2.75 (inactive)	-1.43 (inactive)	-2.9 (inactive)	0.543 (inactive)	-0.208 (inactive)	-0.566 (inactive)	-0.547 (inactive)	-2.52	0.0542
COc1ccc([Si](C)(C)[C@H]2[C@H](CCO)O[C@@]3(C(=O)N(Cc4ccccc4)c4ccc(N5C(=O)c6ccccc6Oc6ccccc65)cc43)[C@@H]2C)cc1	-1.01	0.271	-3.26	-1.7	-3.51	0.0091	-0.404 (inactive)	-0.896	-1.53	-2.28 (inactive)	-1.6	1.09 (inactive)	-4.24 (inactive)	0.906 (inactive)	2.38 (inactive)	3.48 (inactive)	0.0105 (inactive)	-0.615 (inactive)	-3.34	-0.172
CC(C)=CCCC(C)=CC(O)C1C=CC2C(=O)N(c3ccccc3)C(=O)C2N1Nc1ccccc1F (stereo not given)	0.154	0.0094	0.443	0.381	-0.93	-0.143	-0.507 (inactive)	-0.271	-0.426	0.598 (inactive)	0.856	-1.18 (inactive)	0.47 (inactive)	-0.323 (inactive)	0.505 (inactive)	-0.54 (inactive)	0.131 (inactive)	0.739 (inactive)	1.22	-0.21
CCOC(=O)C=Cc1cc(F)ccc1O	-1.13	0.749	-0.714	-0.633	-1.39	-1.19	-0.966 (inactive)	0.287	-0.0774	0.0142 (inactive)	-0.338	-12.6 (active)	-0.99 (inactive)	-1.09 (inactive)	-0.0727 (inactive)	-23.2 (active)	-1.01 (inactive)	-1.31 (inactive)	-0.935	-0.196
C=CCC(OC(C)=O)[C@@H]1[C@@H](N(Cc2ccc(-c3ccccc3)cc2)C(=O)Cc2ccc(F)cc2)c2cc(OCCCO)ccc2N1C(=O)Cc1ccc2ccccc2c1 (stereo not given in full)	0.234	-0.246	0.646	-0.177	0.0473	2.19	-0.321 (inactive)	-0.909	0.89	1.05 (inactive)	0.487	-0.0838 (inactive)	0.821 (inactive)	0.252 (inactive)	0.113 (inactive)	-0.177 (inactive)	0.531 (inactive)	0.575 (inactive)	0.486	-0.455
